This is an account of results in the supplement of paper PMC10338343.

± gives the standard deviation.

This experiment deals with EfPiwi piRISC loaded with L1MC piRNA (26 nt). The experiment in a line: pre-steady-state target cleavage rate (min^-1); auxiliary factor: 500 nM Ephydatia muelleri Gtsf1; guide: L1MC piRNA 5'p-UAACUAAAUACUAUGCAAGCUGUAGG; MIWI and MILI are mouse PIWI proteins and EfPiwi is from a freshwater sponge; tags in brackets are library labels; higher = faster piRNA-guided slicing of the target. In outline: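 For Cleave-'n-Seq, a transcribed, DNA-blocked target RNA library […] met 1 nM active affinity-purified piRISC with one synthetic guide at 33 °C for 0–8 or 0–960 min in HEPES–potassium acetate buffer, with or without 500 nM GTSF1 partner protein. Uncleaved targets were sequenced and normalised to depth and weakly complementary targets, with three trials pooled and k3 capped at 0.0001 min^-1. A burst-and-steady-state fit supplied the pre-steady-state cleavage rate.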
For the sequence UCCUGGUACAGCUUGCAUAGUACUUAGUUA, the “pre-steady-state target cleavage rate” value amounted to 0.00275 ± 0.0022.

Consider UCCUGCUACUGCUUGGAUAGUAUUUAGUUA, for which the “pre-steady-state target cleavage rate” value was 0.0111 ± 0.0029.

Regarding UCCUGGAUGUGCUGCAUAGUAUUUAGUUA, the “pre-steady-state target cleavage rate” value stood at 0.00571 ± 0.0034. As to UCCUGGAUGUGACUUGCAUAGUAUUUAGUUA, the “pre-steady-state target cleavage rate” value was 0.00497 ± 0.0028. As for UCCUGGUAGUGCUUGCAUAGUAUUUAGUAA, the figure is 0.00326 ± 0.0024; as for UCCUGGAACUGCUUGCAUAGUAUUUAGUAA, 0.00308 ± 0.0023. With UCCUCCUACACCAUGCAUAGUAUUUAGUUA, the “pre-steady-state target cleavage rate” value turned out to be 0.145 ± 0.05.

Take UCCUGGAUGUGCUUGCAUAGUAUUUAAGUUA: the “pre-steady-state target cleavage rate” value came to 0.0404 ± 0.015.

Take UCCUGGUACAGCAUUGCAUAGUAUUUAGUUA: the “pre-steady-state target cleavage rate” value is 0.0107 ± 0.004.

With UCCUGGAUGUCGUUUGCAUAGUAUUUAGUUA, the “pre-steady-state target cleavage rate” value came to 0.0445 ± 0.013. In the case of UCCUGGUACAGCUUGCAAGUAUUUAGUUA it was 0.00546 ± 0.0031; in that of UCCUGGAUCAGCUAGCAUAGUAUUUAGUAA, 0.00362 ± 0.0032. In the case of UCCUGGAUCAGCUUGCAUGGUAUUUAGUUA it was 0.0193 ± 0.0038; in that of UCCUGGAACAGCUUGUAUAGUAUUUAGUUA, 0.0686 ± 0.013. Take UCCUCCUACAGCUAGCUUAGUAUUUAGUUA: the “pre-steady-state target cleavage rate” value was 0.00997 ± 0.0038. On to UCCUGGUAGAGCUUGCUUAGUAUUUAGUUA, for which the “pre-steady-state target cleavage rate” value came out at 0.00885 ± 0.0045. Turning to UCCUGCUACAGCUAGGAUAGUAUUUAGUUA, the “pre-steady-state target cleavage rate” value is 0.011 ± 0.0037. Turning to UCCUGGAUGUGCUUGCAUAGUCUUUAGUUA, the “pre-steady-state target cleavage rate” value was 0.00922 ± 0.0036. Take UCCUCCUUGUGCUUGCAUAGUAUUUAGUUA: the “pre-steady-state target cleavage rate” value is 0.0113 ± 0.0034.

For UCCUGGAACAGCUGUGCAUAGUAUUUAGUUA, the “pre-steady-state target cleavage rate” value stood at 0.00999 ± 0.0023.

In the case of UCCUGGUUCAGCUUGCAUAGUUUUUAGUUA, the “pre-steady-state target cleavage rate” value came out at 0.00498 ± 0.0023.

UCCUGGUACUGGUUGCAUAGUAUUUAGUUA: the “pre-steady-state target cleavage rate” value stood at 0.0054 ± 0.0031. For UCCUGGAUCAGCUUGCUUAGUAUUAAGUUA, the “pre-steady-state target cleavage rate” value came to 0.00376 ± 0.0025. In the case of UCCUCCUACAGCUUGCAUAGAUUUUAGUUA it was 0.0032 ± 0.002.
